In the supplement of paper PMC10981050:
Values joined by “and” are separate entries in the source; they are usually repeats but may differ in a detail not shown here. Identical values can stand only once. Counter-ions that a name gives are not always drawn.

Experiments:
Experiment in all cases: cell viability relative to vehicle control; higher = less cytotoxic
Details in all cases: 10 µM
K562 = test system: K562
How it was run: (§1)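 Mutant clones made by CRISPR editing and their isogenic wild-type counterparts, from four leukaemia lines, were exposed to a single 10 µM dose of each library compound for 48 h. The supernatant was then removed and CellTiter-Glo luminescence was read. Viability was reported as percent of the on-plate vehicle control.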

MARIMO = test system: MARIMO
How it was run: as §1

MOLM14 = test system: MOLM14
How it was run: as §1

OCI-AML2 = test system: OCI-AML2
How it was run: as §1

Row | SMILES | cell viability (K562; SRSF2 genotype: SRSF2 P95H/wt) | cell viability (K562; SRSF2 genotype: SRSF2 wt/wt) [%] | cell viability (MARIMO; SRSF2 genotype: SRSF2 P95H/wt) [%] | cell viability (MARIMO; SRSF2 genotype: SRSF2 wt/wt) [%] | cell viability (MOLM14; SRSF2 genotype: SRSF2 P95H/wt) [%] | cell viability (MOLM14; SRSF2 genotype: SRSF2 wt/wt) [%] | cell viability (OCI-AML2; SRSF2 genotype: P95H/wt) [%] | cell viability (OCI-AML2; SRSF2 genotype: wt/wt) [%]
1 | O=c1ccc2cc(O[C@@H]3O[C@H](CO)[C@@H](O)[C@H](O)[C@H]3O)c(O)cc2o1 [Aesculin (Esculin)] | 104% and 98.9% | 100 | 96.9 | 97.7 | 101 | 99.7 | 95.1 | 93.3
2 | O=C(c1ccccc1O)c1[nH]c(Cl)c(Cl)c1-n1c(C(=O)c2ccccc2O)cc(Cl)c1Cl [Marinopyrrole A (Maritoclax)] | 12.6% and 15.9% | 14.3 | 24.9 | 21.3 | 13.5 | 12.8 | 4.26 | 11.9
3 | O=S(=O)(CC1CS1)c1ccc(Oc2ccccc2)cc1 (configuration not stated) | 88.7% and 98.8% | 92.2 | 45.8 | 73.1 | 39.1 | 29.4 | 14.9 | 14.1
4 | CCN1C[C@]2(COC)CC[C@H](OC)[C@]34C1[C@H]([C@H](OC)[C@H]23)[C@@]1(OC(C)=O)C[C@H](OC)[C@@]2(O)C[C@@H]4[C@@H]1[C@H]2OC(=O)c1ccc(OC)cc1 [Crassicauline A] | 93.2% and 89.8% | 87.5 | 84.4 | 93.3 | 91.8 | 90.6 | 87.7 | 100
5 | COc1ccc(C[C@H]2NC[C@H](O)[C@H]2OC(C)=O)cc1 [Anisomycin] | 4.09% and 9.55% | 7.54 | 13.6 | 6.74 | 0.46 | 0.44 | 3.57 | 10.5
6 | COC(=O)C1=CCCN(C)C1 [Arecoline HBr] | 93.5% and 96.8% | 97.5 | 96 | 99 | 97.4 | 99.9 | 92 | 106
7 | O=C(O)C(=O)c1cn(Cc2ccccc2)c2ccc(-c3ccc(OC(F)(F)F)cc3)cc12 [Tiplaxtinin (PAI-039)] | 84.4% and 88.9% | 90.3 | 92.3 | 101 | 90.9 | 93.8 | 97.4 | 103
8 | COc1cc2c(cc1OC)[C@@H](Cc1ccc(O)c(Oc3cc4c(cc3OC)CCN(C)[C@@H]4Cc3ccc(O)cc3)c1)N(C)CC2.[O-][Cl+3]([O-])([O-])O [Liensinine perchlorate] | 76.2% and 65.4% | 65.4 | 55.5 | 66.8 | 50.4 | 56.1 | 51.5 | 45
9 | CCN1CCN(C(=O)Cc2ccc(Nc3ncc(F)c(Nc4ccc(C(=O)Nc5ccccc5Cl)cc4)n3)cc2)CC1 [Aurora A Inhibitor I] | 0.7% and 0.51% | 15.3 | 0.53 | 3.65 | 0.41 | 0.49 | 4.67 | 4.81
10 | CC(=O)Nc1ccc(Cc2ccc(NC(C)=O)cc2)cc1 | 104% and 107% | 107 | 105 | 106 | 106 | 104 | 104 | 113
11 | O=C(O)CCCCCCCCCO [10-Hydroxydecanoic acid] | 99.2% and 97.8% | 100 | 97.8 | 101 | 97.9 | 99.3 | 99.4 | 92.7
12 | O=C1C=CC[C@@H]2[C@H]3CCCN4CCC[C@@H](CN12)[C@@H]34 [Sophocarpine] | 103% and 107% | 102 | 108 | 111 | 106 | 106 | 98.4 | 108
13 | CCOc1ccccc1-n1c(C(C)N2CCN(C(=O)COc3ccc(Cl)cc3)CC2)nc2ccccc2c1=O (configuration not stated) [Erastin] |  | 63 | 21.1 | 38.8 | 6.91 | 3.65 | 0.65 | 12.4
14 | Cc1cccc(C)c1NC1=NCCCS1 [Xylazine HCl] | 101% and 85.1% | 82.8 | 85.1 | 96.8 | 90.4 | 91.5 | 89.1 | 93.1
15 | COc1ccc(C=O)cc1 [p-Anisaldehyde] | 107% and 99.7% | 111 | 103 | 103 | 105 | 104 | 97.2 | 117
16 | CC(=O)O[C@H]1CC[C@H]2[C@@H]3CCC4=CC(=O)CCC4=C3C=C[C@]12C [Trenbolone acetate] | 98.4% and 111% | 98.9 | 87.2 | 96 | 83 | 102 | 114 | 101
17 | CC(=O)OCC1=C(C(=O)O)N2C(=O)C(N)C2SC1 (configuration not stated) [7-Aminocephalosporanic acid] | 107% and 103% | 102 | 101 | 108 | 111 | 107 | 109 | 110
18 | Cc1cccc([C@H](C)c2c[nH]cn2)c1C [Dexmedetomidine] | 97.4% and 102% | 98.5 | 95.6 | 101 | 105 | 102 | 114 | 95.9

Row | SMILES | cell viability (K562; SRSF2 genotype: SRSF2 P95H/wt) | cell viability (K562; SRSF2 genotype: SRSF2 wt/wt) [%] | cell viability (MARIMO; SRSF2 genotype: SRSF2 P95H/wt) [%] | cell viability (MARIMO; SRSF2 genotype: SRSF2 wt/wt) [%] | cell viability (MOLM14; SRSF2 genotype: SRSF2 P95H/wt) [%] | cell viability (MOLM14; SRSF2 genotype: SRSF2 wt/wt) [%] | cell viability (OCI-AML2; SRSF2 genotype: P95H/wt) [%] | cell viability (OCI-AML2; SRSF2 genotype: wt/wt) [%]
19 | C/C(O)=C(\C#N)C(=O)Nc1cc(Br)ccc1Br | 88.8% and 87.1% | 89.1 | 88.4 | 96.5 | 78.9 | 93.7 | 86.1 | 87.7
20 | CCOC(=O)Nc1ccc(NCc2ccc(F)cc2)cc1N [Retigabine 2HCl] | 94.1% and 97.3% | 97.4 | 91.6 | 103 | 105 | 102 | 96.5 | 102
21 | COc1ccc2c(c1)/C(=C/c1cnc[nH]1)C(=O)N2 | 91.8% and 96.2% | 88 | 33.7 | 39.8 | 22.1 | 3.31 | 15.4 | 24.6
22 | COC1=C[C@@H]2[C@@H]3Cc4ccc(OC)c(O)c4[C@]2(CCN3C)CC1=O [Sinomenine (Cucoline)] | 103% and 95.1% | 90.5 | 97.9 | 96.2 | 89.9 | 97.3 | 95 | 97.8
23 | CC(C)=CCCC(C)(O)C1CCC2(C)C1C(O)CC1C3(C)CCC(O)C(C)(C)C3C(OC3OC(CO)C(O)C(O)C3O)CC12C [20(S)-Ginsenoside Rh1] | 103% and 105% | 101 | 106 | 110 | 102 | 106 | 107 | 115
24 | CC[C@@H](C(N)=O)N1CCCC1=O [Levetiracetam] | 110% and 104% | 102 | 102 | 109 | 101 | 108 | 106 | 106
25 | Cc1c(Cl)c(OCC(=O)N2CCN(C)CC2)nc2sc(C(=O)NC3CC3)c(N)c12 | 80.2% and 60.3% | 66 | 40.5 | 30.8 | 81.9 | 51 | 27.8 | 33.5
26 | CC(C)c1ccc2c(c1O)CC[C@H]1C3=C(CC[C@]21C)C(=O)OC3 [Triptophenolide] | 70.5% and 80.3% | 79.5 | 70.3 | 62.5 | 99.4 | 92 | 49 | 61.7
27 | Cc1c(N)nc(C(CC(N)=O)NCC(N)C(N)=O)nc1C(=O)NC(C(=O)NC(C)C(O)C(C)C(=O)NC(C(=O)NCCc1nc(-c2nc(C(=O)NCCC[S+](C)C)cs2)cs1)C(C)O)C(O[C@@H]1O[C@@H](CO)[C@@H](O)[C@H](O)[C@@H]1O[C@H]1O[C@H](CO)[C@@H](O)[C@H](OC(N)=O)[C@@H]1O)c1cnc[nH]1 (some centres not stated) [Bleomycin sulfate] | 95.9% and 107% | 69.7 | 7.26 | 8.15 | 53.4 | 21.6 | 27 | 36.8
28 | Nc1ncnc2c1ccn2[C@@H]1O[C@H]([C@H](O)c2ccccc2)[C@@H](O)[C@H]1O | 89.1% and 85% | 79.6 | 83.5 | 95.3 | 77.1 | 89.3 | 79 | 88
29 | CC(C)=CCCC(C)(O)C1CCC2(C)C1C(O)CC1C3(C)CCC(OC4OC(CO)C(O)C(O)C4O)C(C)(C)C3CCC12C [(20R)Ginsenoside Rh2] | 90.5% and 92.8% | 96 | 101 | 102 | 102 | 96 | 98.5 | 106
30 | C[C@]12CC[C@H]3[C@@H](CCC4=CC(=O)C=C[C@@]43C)[C@@H]1CC[C@@H]2O [Boldenone] | 99.7% and 103% | 110 | 101 | 104 | 105 | 110 | 113 | 111
31 | CNCC(=O)c1ccc(O)c(O)c1 [Adrenalone HCl] | 97.4% and 92.4% | 98.3 | 91.8 | 92.3 | 88.6 | 94 | 90.5 | 97.5
32 | COC1CC(OC2CCC3(C)C(CCC45OC46CCC(C(C)=O)C6(C)C(OC(C)=O)C(OC(=O)c4ccccc4)C35)C2)OC(C)C1OC1OC(C)C(O)C(OC)C1O (configuration not stated) [Tenacissoside I] | 92.5% and 93.1% | 93.8 | 88.2 | 100 | 91.9 | 92.5 | 95 | 106
33 | CNC(C)Cc1ccccc1OC (configuration not stated) [Methoxyphenamine Hydrochloride] | 98% and 100% | 106 | 100 | 104 | 106 | 102 | 107 | 101
34 | CC1(C)C(=O)N(c2ccc(C#N)c(C(F)(F)F)c2)C(=O)N1CCCCO | 89% and 95% | 92.3 | 91.5 | 103 | 93.5 | 104 | 88.6 | 96.6
35 | CCC(C)C(=O)O[C@@H]1[C@@H](OC(C)=O)[C@]2(C)[C@H](C(C)=O)CC[C@@]23O[C@]32CC[C@H]3C[C@@H](O[C@H]4C[C@@H](OC)[C@H](O[C@@H]5O[C@H](C)[C@@H](O)[C@@H](OC)[C@H]5O)[C@@H](C)O4)CC[C@]3(C)[C@@H]12 (some centres not stated) [Tenacissoside H] | 89.8% and 95.2% | 97.7 | 96.9 | 93.2 | 94.6 | 93.4 | 98.9 | 96.7
36 | CC12NC(Cc3ccccc31)c1ccccc12 (single isomer, unassigned; (+)) [(+)-MK 801 maleate] | 92.8% and 93.5% | 93.2 | 85.7 | 91.7 | 91 | 91.5 | 86.7 | 99.1
